Inconclusive results are not listed. Where a call stands in place of a potency, no number is given. Activity calls are given as the source filed them. The call rests on the fitted dose curve; in most records, active means well fitted curve in the direction sought with a large enough effect in the signal ratio in the repeat runs (not every such curve was filed as active); inconclusive means weak or mixed curves, or a change in a side signal; inactive means no such curve, though single readings can be large or run the other way; the % refers to the signal ratio.
Assay: qHTS assay to identify small molecule agonists of the NFkB signaling pathway (AID 1159509)
Details: NFkB-bla ME-180 cells, beta-lactamase FRET ratio, 5 h; series mostly up to 61 µM
Text: National Center for Advancing Translational Sciences [NCATS]
NIH Chemical Genomics Center [NCGC]
U.S. Environmental Protection Agency [EPA]
National Institutes of Environmental Health Sciences [NIEHS]
National Toxicology Program [NTP]
U.S. Food and Drug Administration [FDA]
Transcription factors and their stimulated target gene expression play pivotal roles across many cellular processes including responses to environmental stimuli. Proper regulation of associated pathways is critical to maintain cell health and function. Constitutive activation of transcription factor pathways has been implicated in tumors as it may block cellular functions such as apoptosis and lead to invasion and metastasis. One important transcription factor that stimulates gene expression in response to cytokines, UV radiation, and other stimuli is nuclear factor-kappa B (NFkB). To measure activation of the NFkB pathway, the CellSensor NFkB-bla ME-180 cell line (Life Technologies, Carlsbad, CA) that stably expresses beta-lactamase reporter gene under the regulation of a NF-kB response element was used. This assay allows measurement of the NFkB pathway activity induced by compounds in a ME-180 cell line. This system quantitates NF-kB activity using a FRET-based assay system where beta-lactamase expression disrupts FRET, allowing for fluorescent measurement of activity. This cell line has been used to screen the Tox21 10K compound library and to identify compounds that induce the NFkB pathway activity.
Tox21 Assay Protocol Summary:
NFkB-bla ME-180 cells were dispensed at 2,000 cells/6 uL of assay medium per well into black wall/clear-bottom 1536-well plates using a Multidrop Combi (ThermoFisher Scientific, Waltham, MA) dispenser. After the assay plates were incubated at 37 C and 5% CO2 for an overnight, 23 nL of compounds dissolved in DMSO, positive controls or DMSO only was transferred to the assay plate by a Pintool station (Kalypsys, San Diego, CA). The assay plates were incubated at 37 C and 5% CO2 for 5 hr. One uL of LiveBLAzer B/G FRET substrate (Life Technologies) was added using a Flying Reagent Dispenser (Aurora Discovery, San Diego, CA) and the plates were incubated at room temperature for 1.5 hr. Fluorescence intensity (405 nm excitation, 460 nm and 530 nm emissions) was measured using an Envision plate reader (PerkinElmer, Shelton, CT).

| SMILES | Potency |
| --- | --- |
| CN1CCCN=C1COC(=O)C(O)(c1ccccc1)C1CCCCC1 (stereo not given) | inactive |
| Cc1ccco1 | inactive |
| CCCCCC[C@@H](O)C/C=C\CCCCCCCC(=O)OCC(O)CO (stereo not given in full) | inactive |
| CCCC(=O)C(=O)O | inactive |
| CCCCCCCCCCCCCCN(CCO)CCO | inactive |
| CCCCCCCC/C=C\CCCCCCCCO | inactive |
| CCCCCCCCCCC(=O)O | inactive |
| COc1ccc(OC(=O)N(CC(=O)O)Cc2ccc(OCCc3nc(-c4ccccc4)oc3C)cc2)cc1 | inactive |
| C[C@@H](O)[C@H]1C(=O)N2C(C(=O)O)=C([C@H]3CCCO3)S[C@H]12 | inactive |
| Brc1cc2ccccc2c2ccccc12 | inactive |
| OCCOCC#CCOCCO | inactive |
| C/C=C\C/C=C/CCCCCCCCOC(C)=O | inactive |
| CN1C[C@H](C(=O)N[C@]2(C)O[C@@]3(O)[C@@H]4CCCN4C(=O)[C@H](Cc4ccccc4)N3C2=O)C[C@@H]2c3cccc4[nH]cc(c34)C[C@H]21 | inactive |
| CC(C)C(O)(c1ccc(OC(F)(F)F)cc1)c1cncnc1 (stereo not given) | inactive |
| CC1(C)O[C@@H]2C[C@H]3[C@@H]4C[C@H](F)C5=CC(=O)C=C[C@]5(C)[C@H]4[C@@H](O)C[C@]3(C)[C@]2(C(=O)CO)O1 | inactive |
| O=C=Nc1ccc(Cl)c(Cl)c1 | inactive |
| CCOC(=O)c1ccc(I)cc1 | inactive |
| Oc1cc2c(cc1O)[C@H]1c3ccc(O)c(O)c3OC[C@@]1(O)C2 | inactive |
| CC(=O)Oc1ccc([N+](=O)[O-])cc1CCl | inactive |
| CC(CC1c2ccccc2CCc2ccccc21)CN(C)C (stereo not given) | inactive |

| SMILES | Potency |
| --- | --- |
| Oc1c(I)cc(I)c2cccnc12 | inactive |
| COc1ccccc1Oc1c(NS(=O)(=O)c2ccc(C(C)(C)C)cc2)nc(-c2ncccn2)nc1OCCO | inactive |
| Nc1nnc(-c2ccc([N+](=O)[O-])o2)o1 | inactive |
| CCCCCCNC(=O)n1cc(F)c(=O)[nH]c1=O | inactive |
| CC(C)(C)CC(=O)OCC(=O)[C@@]1(O)CC[C@H]2[C@@H]3CCC4=CC(=O)C=C[C@]4(C)[C@H]3[C@@H](O)C[C@@]21C | inactive |
| CC1CC(C)C(=O)C1=O (stereo not given) | inactive |
| C=CC(C)(CCC=C(C)C)OC(=O)CC(C)C (stereo not given) | inactive |
| CCOC(=O)C1=C(C)NC(C)=C(C(=O)OC)C1c1cccc(Cl)c1Cl (stereo not given) | inactive |
| CCC(OCCCOC)OC(C)=O (stereo not given) | inactive |
| C1C[C@@H]2[C@H]3CC[C@H](C3)[C@@H]2C1 | inactive |
| c1ccc2sc(SN(C3CCCCC3)C3CCCCC3)nc2c1 | inactive |
| O=c1cc(-c2ccccc2)oc2cc(O)cc(O)c12 | inactive |
| Cc1cc2c(OCC(CNC(C)(C)C)OC(=O)c3ccccc3)cccc2[nH]1 (stereo not given) | inactive |
| CC1=Nc2ccc3ccccc3c2C1(C)C | inactive |
| C[C@]1(Cn2ccnn2)[C@H](C(=O)O)N2C(=O)C[C@H]2S1(=O)=O | inactive |
| COc1cc(C(=O)NCCCCCC(=O)O)cc(OC)c1OC | inactive |
| COC(=O)CCS | inactive |
| O=c1cc(-c2ccccc2)oc2ccc3ccccc3c12 | inactive |
| CC(C)=CC(=O)C=C(C)C | inactive |
| CC1(C)[C@@H](OC(=O)CCC(=O)O)CC[C@]2(C)[C@H]3C(=O)C=C4[C@@H]5C[C@@](C)(C(=O)O)CC[C@]5(C)CC[C@@]4(C)[C@]3(C)CC[C@@H]12 | inactive |

— PubChem BioAssay (Tox21)
